# According to PubChem BioAssay (EPA / NIEHS):
# Several values for one entry are separate records, joined by “and”; a condition that tells them apart may be missing. Identical values can stand only once. Results filed as inconclusive are left out. Activity calls are given as the source filed them. Rule for the calls, unless noted: active = hit-call score of the fitted dose curve at least 0.9, where 1 is the maximum; inactive = score below 0.9.
# Key:
# [1] = target: Nucleoli Translocation, AR (gene 367) (UniProt P10275); assay: UPITT_HCI_U2OS_AR_TIF2_Nucleoli_Antagonist: University of Pittsburgh U2OS Androgen Receptor-Transcriptional Intermediary Factor 2 (AR-TIF2) Antagonism High Content Imaging Assay for Nucleoli Translocation (AID 2283997; active = hit-call score of the fitted dose curve at least 0.9, where 1 is the maximum)
# Procedure, shortened: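 Antagonism is read as loss of nucleolar AR-RFP signal relative to DHT, imaged in U2OS cells also carrying GFP-TIF2. Compounds screened at 20 uM final, 0.2% DMSO; primary actives retested in triplicate.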
# [2] = target: Nucleoli Translocation, AR (gene 367) (UniProt P10275); assay: UPITT_HCI_U2OS_AR_TIF2_Nucleoli_Agonist: University of Pittsburgh U2OS Androgen Receptor-Transcriptional Intermediary Factor 2 (AR-TIF2) Agonism High Content Imaging Assay for Nucleoli Translocation (AID 2283998; active = hit-call score of the fitted dose curve at least 0.9, where 1 is the maximum)
# Procedure, shortened: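 Cells express human AR fused to red fluorescent protein and TIF2 fused to GFP. Red fluorescence in the nucleolar region was quantified by high-content imaging and fitted as gain-of-signal against a DMSO baseline. Compounds were tested at 0.195 to 50 uM final (0.5% DMSO).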
# [3] = target: Ratio of Nucleoli Translocation and Cytoplasm, AR (gene 367) (UniProt P10275); assay: UPITT_HCI_U2OS_AR_TIF2_Nucleoli_Cytoplasm_Ratio_Antagonist: University of Pittsburgh U2OS Androgen Receptor-Transcriptional Intermediary Factor 2 (AR-TIF2) Antagonism High Content Imaging Assay for Ratio of Nucleoli Translocation and Cytoplasm (AID 2283999; active = hit-call score of the fitted dose curve at least 0.9, where 1 is the maximum;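 note: antagonists lower the DHT-driven ratio of nucleolar to cytoplasmic red signal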)
# Procedure, shortened: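 High-content imaging of red fluorescence ratio, nucleoli versus cytoplasm, in U2OS expressing AR-RFP and TIF2-GFP, fitted relative to DHT. Compounds tested once at 20 uM final, then 0.195 to 50 uM final in serial dilution.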
# [4] = CCTE_Harrill_HTTr_Apoptosis_MCF7: CCTE's 6-hour Apoptosis Assessment for the High-Throughput Transcriptomics (HTTr) Platform, in MCF-7 cells cultured in DMEM + 10% fetal bovine serum, Harrill Lab (AID 2284011)
# Procedure, shortened: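 MCF-7 cells in DMEM + 10% fetal bovine serum were exposed to chemicals for 6 hours over an eight-point dilution series. Caspase-3/7 activation was imaged by high content imaging with CellEvent Caspase 3/7 Green; bidirectional fitting used DMSO as baseline.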
# [5] = CCTE_Harrill_HTTr_CellCount_MCF7: CCTE's Cell Proliferation Assessment for the High-Throughput Transcriptomics (HTTr) Platform, Harrill Lab (AID 2284012; active = hit-call score of the fitted dose curve at least 0.9, where 1 is the maximum;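 note: cells exposed to compound for six hours; intended direction is loss of nuclei count meaning fewer cells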)
# Procedure, shortened: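 Cell count from high-content imaging of Hoechst-labeled nuclei serves as viability/growth readout. Chemicals were applied to MCF-7 cells in eight concentrations for six hours, with fitting in both directions relative to DMSO.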
# [6] = target: Ratio of Nucleoli Translocation and Cytoplasm, AR (gene 367) (UniProt P10275); assay: UPITT_HCI_U2OS_AR_TIF2_Nucleoli_Cytoplasm_Ratio_Agonist: University of Pittsburgh U2OS Androgen Receptor-Transcriptional Intermediary Factor 2 (AR-TIF2) Agonism High Content Imaging Assay for Ratio of Nucleoli Translocation and Cytoplasm (AID 2284000; active = hit-call score of the fitted dose curve at least 0.9, where 1 is the maximum;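 note: hits raise the red nucleolar to cytoplasm ratio above vehicle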)
# Procedure, shortened: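 Compounds tested at 20 uM final in primary screen (0.2% DMSO) and 0.195-50 uM final in dose-response (0.5% DMSO). Imaging of human U2OS cells bearing RFP-AR and GFP-TIF2; endpoint is nucleoli/cytoplasm red signal ratio, positive direction relative to DMSO.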
# [7] = CCTE_Simmons_MITO_basal_resp_rate: CCTE's HepG2 Seahorse XF Respirometric Screening Assay at Basal Respiratory State, Simmons Lab (AID 2284001); details: actives raise or lower the signal
# Procedure, shortened: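 Basal-phase OCR in HepG2 cells, read at 6-min intervals across a 72-min run, with test compound injected at 125 nM–100 uM final (7 points). Fitted both directions against DMSO; three biological replicates per concentration.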
# [8] = CCTE_Simmons_MITO_max_resp_rate: CCTE's HepG2 Seahorse XF Respirometric Screening Assay at Maximal Respiratory State [uncoupled], Simmons Lab (AID 2284002); details: actives raise or lower the signal
# Procedure, shortened: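 HepG2 oxygen consumption was read on a Seahorse XF96 after FCCP uncoupler injection, following test compound injection; 7 concentrations, 125 nM–100 uM final, three biological replicates. Bidirectional fitting against DMSO vehicle baseline.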
# [9] = CCTE_Simmons_MITO_inhib_resp_rate: CCTE's HepG2 Seahorse XF Respirometric Screening Assay at Inhibited Respiratory State [full ETC block], Simmons Lab (AID 2284006); details: actives raise or lower the signal
# Procedure, shortened: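 This endpoint is the respiration rate remaining after rotenone/antimycin A block, in HepG2 cells on a Seahorse XF96. Chemicals spanned 125 nM–100 uM final, in three biological replicates. OCR was read every 6 minutes for 72 minutes and compared with DMSO vehicle.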
# [10] = CCTE_Shafer_MEA_acute_firing_rate_mean: CCTE's Neural Acute Assay for Mean Firing Rate, Shafer Lab (AID 2284009);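 note: analyzed for loss of signal so actives lower firing rate relative to DMSO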
# Procedure, shortened: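 Primary rat cortical neurons on 16-electrode MEA wells were exposed on DIV 13 or 15 to compound (0.03-40 uM). Spike counts per recording time, averaged over electrodes, were compared between 40-min baseline and 40-min post-exposure recordings as percent change.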
# [11] = CCTE_Shafer_MEA_acute_burst_number: CCTE's Neural Acute Assay for Single-Electrode Bursts, Shafer Lab (AID 2284013)
# Procedure, shortened: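 Primary rat cortical neurons on 16-electrode MEA wells, DIV 13 or 15, exposed to compound (0.03-40 uM; ≥3 wells); 40-min recordings at 37 C before and after treatment. Burst count expressed as percent change from baseline, DMSO as negative control.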
# [12] = CCTE_Shafer_MEA_acute_burst_duration_mean: CCTE's Neural Acute Assay for Mean Burst Duration, Shafer Lab (AID 2284014);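 note: hits are decreases in mean burst duration relative to DMSO controls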
# Procedure, shortened: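 Mean burst duration was compared between a 40 min baseline and a 40 min recording in the presence of compound (0.03-40 uM, 37 C), giving percent change per well. Cultures were rat cortical neurons at DIV 13 or 15; wells needed ≥10 active electrodes.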
# [13] = CCTE_Shafer_MEA_acute_burst_percentage_mean: CCTE's Neural Acute Assay for Percentage of Spikes in a Burst, Shafer Lab (AID 2284017);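 for AC50: curve fitted for loss of signal so potency reflects decreased burst percentage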
# Procedure, shortened: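 Well-level mean burst percentage from a 40-min recording after compound (0.03-40 uM) expressed as percent change from a 40-min baseline at 37C. Cultures: primary rat cortical neurons on MEA, dosed on DIV 13 or 15; fitted downward relative to DMSO.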
# [14] = CCTE_Shafer_MEA_acute_burst_percentage_std: CCTE's Neural Acute Assay for Standard Deviation of Burst Percentage, Shafer Lab (AID 2284018);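 note: fitted in the negative direction so actives lower burst percentage SD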
# Procedure, shortened: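 Value is percent change from baseline in the across-electrode SD of spikes-in-bursts percentage, wells with >/= 10 active electrodes. Acute 40-min exposure to 0.03-40 uM on DIV 13 or 15 rat cortical cultures, recorded at 37 C after 40-min baseline.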
# [15] = CCTE_Shafer_MEA_acute_per_network_burst_spike_number_mean: CCTE's Neural Acute Assay for Average Number of Spikes in a Network Burst, Shafer Lab (AID 2284019);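 for AC50: curve fitted for loss of signal so actives reduce spikes per network burst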
# Procedure, shortened: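 Percent change from baseline in mean spikes per network burst, spikes detected at 8x rms noise. Each compound at 0.03-40 uM in at least three wells of rat cortical cultures, recorded 40 min before and 40 min during exposure.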
# [16] = CCTE_Shafer_MEA_acute_per_network_burst_spike_number_std: CCTE's Neural Acute Assay for Standard Deviation of Number of Spikes in a Network Burst, Shafer Lab (AID 2284020);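 note: fitted for decrease in spike-number SD versus DMSO so actives lower it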
# Procedure, shortened: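 Endpoint: percent change from 40 min baseline in standard deviation of spikes per network burst, after 40 min compound exposure (0.03-40 uM, 37 C). Cortical rat neurons on MEA at DIV 13 or 15; spikes detected at 8x rms noise, 300-5000 Hz band-pass.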
# [17] = CCTE_Shafer_MEA_acute_per_network_burst_electrodes_number_mean: CCTE's Neural Acute Assay for Mean Number of Electrodes in a Network Burst, Shafer Lab (AID 2284021);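 note: curves fitted for decreases only so hits reduce electrodes per burst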
# Procedure, shortened: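 Rat primary cortical neurons on 16-electrode MEA wells were recorded 40 min at baseline on DIV 13 or 15, then 40 min after compound (0.03-40 uM), at 37 C. Value is percent change per well, fitted in loss direction versus DMSO.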
# [18] = CCTE_Shafer_MEA_acute_network_burst_percentage: CCTE's Neural Acute Assay for Percentage of Network Bursts, Shafer Lab (AID 2284022);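 note: curves fitted for loss so actives lower network burst percentage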
# Procedure, shortened: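 Primary rat cortical neurons on 16-electrode MEA wells, treated on DIV 13 or 15 with compound (0.03-40 uM); 40-min baseline and 40-min post-exposure recordings at 37 C. Value is percent change in spikes within network bursts versus baseline, DMSO negative control.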
# [19] = CCTE_Harrill_HTTr_Viability_MCF7: CCTE's 6-hour Cell Viability Assessment for the High-Throughput Transcriptomics (HTTr) Platform, in MCF-7 cells cultured in DMEM + 10% fetal bovine serum, Harrill Lab (AID 2284010)
# Procedure, shortened: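 Propidium iodide exclusion, imaged by high-content analysis, gauged viability after a six-hour exposure across eight concentrations. Cells were MCF-7 grown in DMEM with 10% fetal bovine serum; fits run in both directions against DMSO.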
# Sequence of Nucleoli Translocation, AR (gene 367) (P10275 whole entry, looked up, the tested form may be a part): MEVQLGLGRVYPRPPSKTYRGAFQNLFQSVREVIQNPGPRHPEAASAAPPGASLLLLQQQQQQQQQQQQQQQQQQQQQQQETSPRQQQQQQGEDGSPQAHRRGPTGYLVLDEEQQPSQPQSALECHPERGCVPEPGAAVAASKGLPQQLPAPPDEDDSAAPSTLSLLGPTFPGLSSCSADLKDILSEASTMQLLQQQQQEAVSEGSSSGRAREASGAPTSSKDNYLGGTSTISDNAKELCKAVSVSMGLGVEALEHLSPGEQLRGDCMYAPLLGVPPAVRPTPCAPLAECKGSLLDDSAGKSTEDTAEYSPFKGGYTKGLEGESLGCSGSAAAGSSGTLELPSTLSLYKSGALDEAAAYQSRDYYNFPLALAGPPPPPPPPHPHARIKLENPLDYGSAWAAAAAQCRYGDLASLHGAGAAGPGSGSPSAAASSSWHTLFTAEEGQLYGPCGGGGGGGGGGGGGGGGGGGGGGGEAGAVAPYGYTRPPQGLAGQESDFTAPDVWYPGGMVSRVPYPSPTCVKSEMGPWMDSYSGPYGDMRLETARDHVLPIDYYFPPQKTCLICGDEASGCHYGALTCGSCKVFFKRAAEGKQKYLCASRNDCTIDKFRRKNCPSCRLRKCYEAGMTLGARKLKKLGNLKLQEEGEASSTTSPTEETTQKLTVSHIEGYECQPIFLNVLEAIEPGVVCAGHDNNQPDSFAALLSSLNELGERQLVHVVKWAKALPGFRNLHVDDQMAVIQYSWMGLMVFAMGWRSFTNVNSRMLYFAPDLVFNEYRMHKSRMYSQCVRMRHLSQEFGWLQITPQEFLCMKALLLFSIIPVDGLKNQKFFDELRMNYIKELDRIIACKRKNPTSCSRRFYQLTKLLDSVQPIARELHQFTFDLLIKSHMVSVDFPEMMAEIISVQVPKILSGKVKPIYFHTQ
# Sequence of Ratio of Nucleoli Translocation and Cytoplasm, AR (gene 367) (P10275 whole entry, looked up): as the sequence (P10275 whole entry, looked up, the tested form may be a part) above
compound,measurement,setting,value
CN(C)C(=S)SSC(=S)N(C)C,AC50,[1],12.6 µM (active)
same,outcome,[2],inactive
same,AC50,[3],9.92 µM (active)
same,outcome,[4],inactive
same,outcome,[5],inactive
CCCC1COC(Cn2cncn2)(c2ccc(Cl)cc2Cl)O1 (stereo not given),AC50,[2],92.8 µM (active)
same,outcome,[3],inactive
same,AC50,[6],89.2 µM (active)
same,AC50,[7],18.4 µM (active)
same,AC50,[8],33.7 µM (active)
same,outcome,[9],inactive
same,outcome,[10],inactive
same,outcome,[4],inactive
same,outcome,[11],inactive
same,outcome,[12],inactive
same,AC50,[13],14.6 µM (active)
same,outcome,[14],inactive
same,AC50,[15],9.03 µM (active)
same,AC50,[16],12.6 µM (active)
same,AC50,[17],15.2 µM (active)
same,AC50,[18],20 µM (active)
COC(=O)N(OC)c1ccccc1COc1ccn(-c2ccc(Cl)cc2)n1,AC50,[7],2.05 µM (active)
same,AC50,[8],1.7 µM (active)
same,AC50,[9],1.69 µM (active)
same,AC50,[10],78.3 nM (active)
same,outcome,[19],inactive
same,outcome,[4],inactive
same,AC50,[11],94.2 nM (active)
same,outcome,[12],inactive
same,AC50,[13],0.976 µM (active)
same,AC50,[14],76.5 nM (active)
same,outcome,[15],inactive
same,outcome,[16],inactive
same,outcome,[17],inactive
same,AC50,[18],0.113 µM (active)
OC(c1ccc(Cl)cc1)(c1cncnc1)c1ccccc1Cl (stereo not given),outcome,[7],inactive
same,outcome,[8],inactive
same,outcome,[9],inactive
same,AC50,[10],803 nM (active)
same,outcome,[4],inactive
same,outcome,[5],inactive
same,AC50,[11],882 nM (active)
same,AC50,[12],5 µM (active)
same,AC50,[13],2.9 µM (active)
same,outcome,[14],inactive
same,AC50,[15],1.62 µM (active)
same,AC50,[16],2.84 µM (active)
same,AC50,[17],2.52 µM (active)
same,AC50,[18],6.61 µM (active)
CO/C=C(/C(=O)OC)c1ccccc1Oc1cc(Oc2ccccc2C#N)ncn1,outcome,[1],inactive
same,outcome,[3],inactive
same,AC50,[7],9.66 µM (active) and 9.17 µM (active)
same,AC50,[8],6.48 µM (active) and 5.12 µM (active)
same,AC50,[9],17.9 µM (active) and 8.88 µM (active)
same,outcome,[10],inactive
same,outcome,[19],inactive
same,outcome,[4],inactive
same,outcome,[5],inactive
same,outcome,[11],inactive
same,outcome,[12],inactive
same,AC50,[13],10.2 µM (active)
same,outcome,[14],inactive
same,outcome,[15],inactive
same,outcome,[16],inactive
same,AC50,[17],7.21 µM (active)
same,AC50,[18],11.1 µM (active)
CCCCNC(=O)OCC#CI,AC50,[7],14.3 µM (active)
same,AC50,[8],91.7 µM (active)
same,outcome,[9],inactive
same,AC50,[10],10200 nM (active)
same,outcome,[4],inactive
same,outcome,[5],inactive
same,outcome,[11],inactive
same,outcome,[12],inactive
same,AC50,[13],20 µM (active)
same,outcome,[14],inactive
same,outcome,[15],inactive
same,AC50,[16],6.46 µM (active)
same,AC50,[17],20 µM (active)
same,AC50,[18],37.1 µM (active)
CC(C)Oc1cc(-n2nc(C(C)(C)C)oc2=O)c(Cl)cc1Cl,outcome,[1],inactive
same,outcome,[2],inactive
same,outcome,[3],inactive
same,outcome,[6],inactive
same,outcome,[7],inactive
same,outcome,[8],inactive
same,outcome,[9],inactive
same,outcome,[10],inactive
same,outcome,[4],inactive
same,outcome,[5],inactive
same,outcome,[11],inactive
same,outcome,[12],inactive
same,outcome,[13],inactive
same,outcome,[14],inactive
same,outcome,[15],inactive
same,outcome,[16],inactive
same,outcome,[17],inactive
same,outcome,[18],inactive
CC(C)(C)c1ccc(CSc2cnn(C(C)(C)C)c(=O)c2Cl)cc1,AC50,[7],0.96 µM (active)
same,AC50,[8],0.655 µM (active)
same,AC50,[9],0.359 µM (active)
same,AC50,[10],24.9 nM (active)
same,outcome,[4],inactive
same,AC50,[11],19 nM (active)
same,AC50,[12],5.1 µM (active)
same,AC50,[13],2.67 µM (active)
same,outcome,[14],inactive
same,AC50,[15],1.64 µM (active)
same,AC50,[16],2.12 µM (active)
same,AC50,[17],1.37 µM (active)
same,AC50,[18],3.29 µM (active)
CCON=C(CC)C1=C(O)CC(c2c(C)cc(C)cc2C)CC1=O (stereo not given),outcome,[1],inactive
same,outcome,[3],inactive
same,outcome,[19],inactive
same,outcome,[4],inactive
